# Results taken from the supplement of paper PMC4466140.
# What was measured:
# Assay in all cases: SPOT peptide array binding signal intensity (averaged, normalized) (arbitrary units (background-subtracted, floor 0; scale differs between SH3 domains)); higher = stronger binding of the SH3 domain to the peptide
# [1] = molecular target: AgAbp1
# In short: (§1)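 GST-fused SH3 domains, from four yeast species, were produced in E. coli BL21(DE3) and captured on glutathione Sepharose. Membranes of cellulose carrying synthetic 15-mer peptides, in which cysteines had been replaced by serines, were exposed to each domain at 10 μg/ml overnight at 4°C in TBS-based blocking buffer. After anti-GST antibody, an HRP anti-mouse secondary and luminol, spots were imaged and quantified using Genespotter. Binding signal is normalized and background-subtracted spot intensity, averaged over replicates, in arbitrary units that differ between domains.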
# [2] = molecular target: AgBbc1
# In short: as §1
# [3] = molecular target: AgBem1-D1
# In short: as §1
# [4] = molecular target: AgBzz1-D1
# In short: as §1
# [5] = molecular target: AgBzz1-D2
# In short: as §1
# [6] = molecular target: AgCyk3
# In short: as §1
# [7] = molecular target: AgFus1
# In short: as §1
# [8] = molecular target: AgHof1
# In short: as §1
# [9] = molecular target: AgHse1
# In short: as §1
# [10] = molecular target: AgLsb1
# In short: as §1
# [11] = molecular target: AgLsb4
# In short: as §1
# [12] = molecular target: AgMyo5
# In short: as §1
# [13] = molecular target: AgNbp2
# In short: as §1
# [14] = molecular target: AgRvs167
# In short: as §1
# [15] = molecular target: AgSho1
# In short: as §1
# [16] = molecular target: AgSla1-D1-D2
# In short: as §1
# [17] = molecular target: AgSla1-D3
# In short: as §1
# [18] = molecular target: CaAbp1-D1
# In short: as §1
# [19] = molecular target: CaAbp1-D2
# In short: as §1
# [20] = molecular target: CaBbc1
# In short: as §1
# [21] = molecular target: CaBem1-D1
# In short: as §1
# [22] = molecular target: CaBzz1-D1
# In short: as §1
# [23] = molecular target: CaBzz1-D2
# In short: as §1
# [24] = molecular target: CaCyk3
# In short: as §1
# [25] = molecular target: CaFus1
# In short: as §1
# [26] = molecular target: CaHof1
# In short: as §1
# [27] = molecular target: CaHse1
# In short: as §1
# [28] = molecular target: CaLsb1
# In short: as §1
# [29] = molecular target: CaLsb4
# In short: as §1
# [30] = molecular target: CaMyo5
# In short: as §1
# [31] = molecular target: CaNbp2
# In short: as §1
# [32] = molecular target: CaRvs167
# In short: as §1
# [33] = molecular target: CaRvs167-3
# In short: as §1
# [34] = molecular target: CaSho1
# In short: as §1
# [35] = molecular target: CaSla1-D1-D2
# In short: as §1
# [36] = molecular target: CaSla1-D3
# In short: as §1
# [37] = molecular target: ScAbp1
# In short: as §1
# [38] = molecular target: ScBbc1
# In short: as §1
# [39] = molecular target: ScBem1-D1
# In short: as §1
# [40] = molecular target: ScBzz1-D1
# In short: as §1
# [41] = molecular target: ScBzz1-D2
# In short: as §1
# [42] = molecular target: ScCyk3
# In short: as §1
# [43] = molecular target: ScFus1
# In short: as §1
# [44] = molecular target: ScHof1
# In short: as §1
# [45] = molecular target: ScHse1
# In short: as §1
# [46] = molecular target: ScLsb1
# In short: as §1
# [47] = molecular target: ScLsb2
# In short: as §1
# [48] = molecular target: ScLsb3
# In short: as §1
# [49] = molecular target: ScLsb4
# In short: as §1
# [50] = molecular target: ScMyo3
# In short: as §1
# [51] = molecular target: ScMyo5
# In short: as §1
# [52] = molecular target: ScNbp2
# In short: as §1
# [53] = molecular target: ScPex13
# In short: as §1
# [54] = molecular target: ScRvs167
# In short: as §1
# [55] = molecular target: ScSho1
# In short: as §1
# [56] = molecular target: ScSla1-D1-D2
# In short: as §1
# [57] = molecular target: ScSla1-D3
# In short: as §1
# [58] = molecular target: SpAbp1-D1
# In short: as §1
# [59] = molecular target: SpBbc1
# In short: as §1
# [60] = molecular target: SpBzz1-D1
# In short: as §1
# [61] = molecular target: SpBzz1-D2
# In short: as §1
# [62] = molecular target: SpCyk3
# In short: as §1
# [63] = molecular target: SpHof1
# In short: as §1
# [64] = molecular target: SpHof1-2
# In short: as §1
# [65] = molecular target: SpHof1-3
# In short: as §1
# [66] = molecular target: SpHse1
# In short: as §1
# [67] = molecular target: SpLsb1
# In short: as §1
# [68] = molecular target: SpLsb4
# In short: as §1
# [69] = molecular target: SpMyo1
# In short: as §1
# [70] = molecular target: SpNbp2
# In short: as §1
# [71] = molecular target: SpPex13
# In short: as §1
# [72] = molecular target: SpRvs167
# In short: as §1
# [73] = molecular target: SpSla1-D1-D2
# In short: as §1
# [74] = molecular target: SpSla1-D3
# In short: as §1
binder,measurement,setting,value
NTMKKRPAPPSLPSL,SPOT peptide array binding signal intensity,[1],93
same,SPOT peptide array binding signal intensity,[2],21
same,SPOT peptide array binding signal intensity,[3],405
same,SPOT peptide array binding signal intensity,[4],152
same,SPOT peptide array binding signal intensity,[5],240
same,SPOT peptide array binding signal intensity,[6],≤ 0
same,SPOT peptide array binding signal intensity,[7],375
same,SPOT peptide array binding signal intensity,[8],286
same,SPOT peptide array binding signal intensity,[9],641
same,SPOT peptide array binding signal intensity,[10],15.5
same,SPOT peptide array binding signal intensity,[11],61.5
same,SPOT peptide array binding signal intensity,[12],66.5
same,SPOT peptide array binding signal intensity,[13],384
same,SPOT peptide array binding signal intensity,[14],3.33
same,SPOT peptide array binding signal intensity,[15],496
same,SPOT peptide array binding signal intensity,[16],114
same,SPOT peptide array binding signal intensity,[17],59.8
same,SPOT peptide array binding signal intensity,[18],1570
same,SPOT peptide array binding signal intensity,[19],892
same,SPOT peptide array binding signal intensity,[20],151
same,SPOT peptide array binding signal intensity,[21],279
same,SPOT peptide array binding signal intensity,[22],2650
same,SPOT peptide array binding signal intensity,[23],952
same,SPOT peptide array binding signal intensity,[24],13.5
same,SPOT peptide array binding signal intensity,[25],1380
same,SPOT peptide array binding signal intensity,[26],0.5
same,SPOT peptide array binding signal intensity,[27],262
same,SPOT peptide array binding signal intensity,[28],6
same,SPOT peptide array binding signal intensity,[29],589
same,SPOT peptide array binding signal intensity,[30],137
same,SPOT peptide array binding signal intensity,[31],1280
same,SPOT peptide array binding signal intensity,[32],89
same,SPOT peptide array binding signal intensity,[33],1.25
same,SPOT peptide array binding signal intensity,[34],1700
same,SPOT peptide array binding signal intensity,[35],648
same,SPOT peptide array binding signal intensity,[36],246
same,SPOT peptide array binding signal intensity,[37],30
same,SPOT peptide array binding signal intensity,[38],4.5
same,SPOT peptide array binding signal intensity,[39],1
same,SPOT peptide array binding signal intensity,[40],134
same,SPOT peptide array binding signal intensity,[41],59
same,SPOT peptide array binding signal intensity,[42],11
same,SPOT peptide array binding signal intensity,[43],457
same,SPOT peptide array binding signal intensity,[44],19.5
same,SPOT peptide array binding signal intensity,[45],1410
same,SPOT peptide array binding signal intensity,[46],29.5
same,SPOT peptide array binding signal intensity,[47],≤ 0
same,SPOT peptide array binding signal intensity,[48],344
same,SPOT peptide array binding signal intensity,[49],130
same,SPOT peptide array binding signal intensity,[50],350
same,SPOT peptide array binding signal intensity,[51],287
same,SPOT peptide array binding signal intensity,[52],383
same,SPOT peptide array binding signal intensity,[53],310
same,SPOT peptide array binding signal intensity,[54],64.5
same,SPOT peptide array binding signal intensity,[55],837
same,SPOT peptide array binding signal intensity,[56],234
same,SPOT peptide array binding signal intensity,[57],521
same,SPOT peptide array binding signal intensity,[58],78.5
same,SPOT peptide array binding signal intensity,[59],3
same,SPOT peptide array binding signal intensity,[60],1170
NMLKKKPLKKPLKRF,SPOT peptide array binding signal intensity,[31],438
same,SPOT peptide array binding signal intensity,[32],47.7
same,SPOT peptide array binding signal intensity,[33],44
same,SPOT peptide array binding signal intensity,[34],612
same,SPOT peptide array binding signal intensity,[35],586
same,SPOT peptide array binding signal intensity,[36],370
same,SPOT peptide array binding signal intensity,[37],1040
same,SPOT peptide array binding signal intensity,[38],1.5
same,SPOT peptide array binding signal intensity,[39],31
same,SPOT peptide array binding signal intensity,[40],10
same,SPOT peptide array binding signal intensity,[41],22
same,SPOT peptide array binding signal intensity,[42],28
same,SPOT peptide array binding signal intensity,[43],648
same,SPOT peptide array binding signal intensity,[44],0.25
same,SPOT peptide array binding signal intensity,[45],1740
same,SPOT peptide array binding signal intensity,[46],1
same,SPOT peptide array binding signal intensity,[47],1
same,SPOT peptide array binding signal intensity,[48],340
same,SPOT peptide array binding signal intensity,[49],94
same,SPOT peptide array binding signal intensity,[50],2
same,SPOT peptide array binding signal intensity,[51],≤ 0
same,SPOT peptide array binding signal intensity,[52],552
same,SPOT peptide array binding signal intensity,[53],194
same,SPOT peptide array binding signal intensity,[54],7
same,SPOT peptide array binding signal intensity,[55],1720
same,SPOT peptide array binding signal intensity,[56],616
same,SPOT peptide array binding signal intensity,[57],261
same,SPOT peptide array binding signal intensity,[58],1740
same,SPOT peptide array binding signal intensity,[59],4.25
same,SPOT peptide array binding signal intensity,[60],279
same,SPOT peptide array binding signal intensity,[61],48.2
same,SPOT peptide array binding signal intensity,[62],7.5
same,SPOT peptide array binding signal intensity,[63],134
same,SPOT peptide array binding signal intensity,[64],26
same,SPOT peptide array binding signal intensity,[65],804
same,SPOT peptide array binding signal intensity,[66],772
same,SPOT peptide array binding signal intensity,[67],31.8
same,SPOT peptide array binding signal intensity,[68],388
same,SPOT peptide array binding signal intensity,[69],21.8
same,SPOT peptide array binding signal intensity,[70],536
same,SPOT peptide array binding signal intensity,[71],73.5
same,SPOT peptide array binding signal intensity,[72],15.8
same,SPOT peptide array binding signal intensity,[73],9
same,SPOT peptide array binding signal intensity,[74],106
